Measurements taken from PubChem BioAssay (Tox21).
Records with an inconclusive call do not appear. The source made the active and inactive calls. Unless noted, the call rests on the fitted dose curve; in most records, active means well fitted curve in the direction sought with a large enough effect in the repeat runs; inconclusive means weak or mixed curves; inactive means no such curve, though single readings can be large; an effect the other way counts as inactive or inconclusive.

Columns and labels:
[1] = qHTS assay for small molecule agonists of the p53 signaling pathway (AID 651631; calls by dose curve; further: nearly all actives have a fitted effect of over 15% in size)
Summary of the method: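 HCT-116 cells carrying a beta-lactamase reporter under p53 response elements were dosed with compound for 16 h at 37 °C. LiveBLAzer B/G FRET substrate was then added for 2 h at room temperature, and fluorescence intensity was read to detect pathway agonism.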

[2] = qHTS assay for small molecules that induce genotoxicity in human embryonic kidney cells expressing luciferase-tagged ATAD5 (AID 651632); further: nearly all actives have a fitted effect of over 15% in size
Summary of the method: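 DMSO vehicle served as the control. HEK293T reporter cells, 16 hr at 37C, then 30 min Amplite at room temperature; ATAD5 induction is measured as luciferase activity.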

[3] = qHTS assay for small molecule agonists of the p53 signaling pathway - cell viability (AID 651633; calls by dose curve;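 further: p53RE-bla HCT reporter cells with a stable beta-lactamase p53 reporter; series mostly up to about 83 µM; nearly all actives have a fitted effect of over 30% in size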)
Summary of the method: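 Viability counter-read: CellTiter-Glo luminescence (30 min, room temperature) in the same p53RE-bla plates. These plates had been exposed to compounds for 16 h at 37 C.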

[4] = qHTS assay for small molecules that induce genotoxicity in human embryonic kidney cells expressing luciferase-tagged ATAD5 - cell viability (AID 651634; calls by dose curve; further: nearly all actives have a fitted effect of over 25% in size)
Summary of the method: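 Here HEK293T cells with the ATAD5 luciferase reporter are incubated with test compounds for 15.5 hr, and cytotoxicity is then gauged by measuring protease activity in live cells using fluorescence.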

[5] = qHTS assay for small molecule disruptors of the mitochondrial membrane potential - cell viability (AID 720634; calls by dose curve;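 further: human HepG2 liver cancer cells; series mostly up to about 83 µM; nearly all actives have a fitted effect of over 20% in size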)
Summary of the method: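 Viability of HepG2 cells is scored from ATP content by luminescence; cells are exposed to compound for 1 hr at 37 C and 5% CO2, then dosed with m-MPI dye before the CellTiter-Glo reagent.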

[6] = qHTS assay to test for compound auto fluorescence at 590 nm (red) in HepG2 cells (AID 720674)
Summary of the method: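 We screened compounds on adherent HepG2 cells, incubating them for an hour at 37 C in 5% CO2 before reading emission at 590 nm under 540 nm excitation; values reflect equivalence to Rose Bengal sodium fluorescence.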

[7] = qHTS assay to test for compound auto fluorescence at 535 nm (green) in HepG2 cells (AID 720675)
[8] = qHTS assay to test for compound auto fluorescence at 460 nm (blue) in HEK293 cells (AID 720678)
Summary of the method: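 Blue-channel (Ex/Em 405/460 nm) intensity measured in HEK293 cultures after overnight compound exposure at 37C; signal expressed relative to triamterene. Cells plated 2,000 per well in 10% dialyzed FBS medium and allowed 4-5 hr to attach.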

[9] = qHTS assay to test for compound auto fluorescence at 590 nm (red) in HEK293 cells (AID 720679)
Summary of the method: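 Red-channel autofluorescence (Ex/Em 540/590 nm; Rose Bengal sodium reference) was measured after overnight 37C, 5% CO2 exposure of attached HEK293 cells, 2,000 per well in medium with 10% dialyzed FBS.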

[10] = qHTS assay to test for compound auto fluorescence at 535 nm (green) in HEK293 cells (AID 720680)
[11] = qHTS assay to test for compound auto fluorescence at 460 nm (blue) in HEK293 cell free culture (AID 720681)
Summary of the method: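 Blue fluorescence (Ex 405/Em 460 nm, triamterene-equivalent) was read immediately after pin transfer of compound or DMSO into medium (DMEM, 10% FBS) without cells.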

[12] = qHTS assay to test for compound auto fluorescence at 535 nm (green) in HEK293 cell free culture (AID 720682)
Summary of the method: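 Green-label autofluorescence (485 nm excitation, 535 nm emission) measured on compound added to cell-free culture medium (DMEM, 10% FBS). Output is expressed relative to fluorescein.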

[13] = qHTS assay to test for compound auto fluorescence at 590 nm (red) in HEK293 cell free culture (AID 720683)
Summary of the method: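 Red-channel autofluorescence of compounds in culture medium (DMEM, 10% FBS), no cells, measured at 540/590 nm. Rose Bengal sodium is the reference fluorophore for equivalence.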

[14] = qHTS assay to test for compound auto fluorescence at 590 nm (red) in HepG2 cell free culture (AID 720684)
Summary of the method: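 No cells present: MEM + 10% FBS only. Compound pinned in, red label read (540/590 nm). Activity = fluorescence equivalent to Rose Bengal sodium.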

[15] = qHTS assay to test for compound auto fluorescence at 460 nm (blue) in HepG2 cell free culture (AID 720685)
Summary of the method: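 Cell-free plates of MEM plus 10% FBS received 23 nL compound or DMSO vehicle; blue-channel (405/460 nm) intensity scored against triamterene as reference fluorophore.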

[16] = qHTS assay to test for compound auto fluorescence at 535 nm (green) in HepG2 cell free culture (AID 720686)
[17] = qHTS assay to test for compound auto fluorescence at 460 nm (blue) in HepG2 cells (AID 720687)
Summary of the method: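 Blue-channel autofluorescence (Ex/Em 405/460 nm, triamterene-equivalent) was measured after 1 hr compound exposure at 37 C, 5% CO2. Cells were HepG2, plated overnight at 37 C in MEM plus 10% FBS.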

[18] = target: Glucocorticoid receptor (Homo sapiens) (UniProt P04150); test: qHTS assay to identify small molecule agonists of the glucocorticoid receptor (GR) signaling pathway (AID 720691; active means well fitted activation curve with a large enough effect in the signal ratio in the repeat runs, not every such curve was filed as active; the % refers to the signal ratio)
Summary of the method: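 Compounds in DMSO, alongside positive controls, were added to GR-bla HeLa reporter cells and incubated 18 h at 37 C; GRE-driven beta-lactamase was detected by fluorescence after 2 h with FRET substrate at room temperature.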

[19] = target: Glucocorticoid receptor (Homo sapiens) (UniProt P04150); test: qHTS assay to identify small molecule antagonists of the glucocorticoid receptor (GR) signaling pathway (AID 720692; active means well fitted inhibition curve with a large enough effect in the signal ratio in the repeat runs, not every such curve was filed as active; the % refers to the signal ratio)
Summary of the method: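 In a 1536-well cell format, compounds were added 4 h after seeding GR-bla HeLa cells, together with dexamethasone at 5 nM final; reporter activity was measured by FRET-substrate fluorescence following 18 h at 37 C.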

[20] = qHTS assay for small molecule disruptors of the mitochondrial membrane potential (AID 720635); further: potency means the concentration at half of the fitted maximal effect
Summary of the method: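 Mitochondrial membrane potential tracked with Mito-MPS dye, red aggregates (ex 540/em 590 nm) against green monomers (ex 490/em 535 nm). Compound treatment 1 hr at 37C, dye 30 min in HepG2.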

Measured: Potency

Glucocorticoid receptor (Homo sapiens), sequence (P04150 whole entry, looked up): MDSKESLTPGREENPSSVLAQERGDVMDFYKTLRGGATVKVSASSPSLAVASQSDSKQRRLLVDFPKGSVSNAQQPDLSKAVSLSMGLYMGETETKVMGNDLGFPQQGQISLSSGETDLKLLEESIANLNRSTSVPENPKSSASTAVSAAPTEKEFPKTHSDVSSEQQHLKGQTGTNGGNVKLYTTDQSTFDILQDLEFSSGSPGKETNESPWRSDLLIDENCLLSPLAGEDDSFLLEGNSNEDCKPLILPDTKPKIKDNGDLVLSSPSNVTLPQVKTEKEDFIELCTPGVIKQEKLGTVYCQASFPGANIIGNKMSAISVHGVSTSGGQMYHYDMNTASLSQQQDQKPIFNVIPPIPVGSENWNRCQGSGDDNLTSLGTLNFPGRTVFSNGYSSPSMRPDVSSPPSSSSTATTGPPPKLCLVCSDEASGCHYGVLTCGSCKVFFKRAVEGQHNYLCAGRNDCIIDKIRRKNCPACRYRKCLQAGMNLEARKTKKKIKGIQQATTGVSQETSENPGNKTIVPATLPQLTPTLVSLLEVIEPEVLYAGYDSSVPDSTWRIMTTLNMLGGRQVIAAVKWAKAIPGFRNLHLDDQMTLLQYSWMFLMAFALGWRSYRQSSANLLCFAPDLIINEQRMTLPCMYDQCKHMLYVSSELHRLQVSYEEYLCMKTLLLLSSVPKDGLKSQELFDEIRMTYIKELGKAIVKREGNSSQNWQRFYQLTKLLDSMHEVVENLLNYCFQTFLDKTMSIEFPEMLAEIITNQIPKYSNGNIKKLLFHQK

F[Si-2](F)(F)(F)(F)F
not listed: [20]
inactive: all other assays above

CCCCCCCCCCCCCCCC(=O)NCCO
not listed: [5] | [18] | [19]
inactive: all other assays above

NS(=O)(=O)c1ccc(Cl)c(S(N)(=O)=O)c1
not listed: [20]
inactive: all other assays above

CC(Cl)COP(=O)(OCC(C)Cl)OCC(C)Cl (stereo not given)
not listed: [18] | [20]
inactive: all other assays above

Cc1ccc2c(c1)c1c3n2CCNC3CCC1 (stereo not given)
not listed: [20]
inactive: all other assays above

C=CC(C)(O)CC/C=C(\C)CC (stereo not given)
not listed: [4] | [20]
inactive: all other assays above

NS(=O)(=O)c1ccccc1OC(F)(F)F
not listed: [4] | [18] | [19] | [20]
inactive: all other assays above

c1ccc(CNc2ncnc3nc[nH]c23)cc1
active: [20] 54.5 µM
not listed: [2] | [4] | [5] | [19]
inactive: all other assays above

CC1CCC(C(C)(C)S)C(=O)C1 (stereo not given)
not listed: [4] | [18] | [19]
inactive: all other assays above

CN(C)CCCNCCC#N
not listed: [4] | [18] | [19] | [20]
inactive: all other assays above

CCCCCCCCC(=O)OCC
not listed: [4] | [5]
inactive: all other assays above

CC(C)(CO)[C@@H](O)C(=O)NCCCO
not listed: [1] | [18] | [19]
inactive: all other assays above

COC(OC)C(C)c1ccccc1 (stereo not given)
not listed: [4] | [5]
inactive: all other assays above

CCCCCCCCOC(C)=O
not listed: [4] | [5] | [18] | [19] | [20]
inactive: all other assays above

CCOc1ccc(NC(=O)OC(C)C)cc1OCC
not listed: [5] | [10] | [20]
inactive: all other assays above
